The full data set covers some 8,800 targets. This sample favours those with a hit. About 0.5% of all pairs of compound and target were hits. Unmarked numbers belong to inactive results.

Sequence of UniProt Q5U3C3 (Q5U3C3 whole entry, looked up): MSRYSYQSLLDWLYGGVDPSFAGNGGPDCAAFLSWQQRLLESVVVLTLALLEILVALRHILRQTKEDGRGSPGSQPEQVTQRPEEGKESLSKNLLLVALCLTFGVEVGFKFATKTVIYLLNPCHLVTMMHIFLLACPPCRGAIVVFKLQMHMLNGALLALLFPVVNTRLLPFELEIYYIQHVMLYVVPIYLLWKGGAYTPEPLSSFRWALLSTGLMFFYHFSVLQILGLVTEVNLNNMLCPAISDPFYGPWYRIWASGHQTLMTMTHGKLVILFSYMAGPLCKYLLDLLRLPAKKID
Sequence of UniProt Q8TD43 (Q8TD43 whole entry, looked up): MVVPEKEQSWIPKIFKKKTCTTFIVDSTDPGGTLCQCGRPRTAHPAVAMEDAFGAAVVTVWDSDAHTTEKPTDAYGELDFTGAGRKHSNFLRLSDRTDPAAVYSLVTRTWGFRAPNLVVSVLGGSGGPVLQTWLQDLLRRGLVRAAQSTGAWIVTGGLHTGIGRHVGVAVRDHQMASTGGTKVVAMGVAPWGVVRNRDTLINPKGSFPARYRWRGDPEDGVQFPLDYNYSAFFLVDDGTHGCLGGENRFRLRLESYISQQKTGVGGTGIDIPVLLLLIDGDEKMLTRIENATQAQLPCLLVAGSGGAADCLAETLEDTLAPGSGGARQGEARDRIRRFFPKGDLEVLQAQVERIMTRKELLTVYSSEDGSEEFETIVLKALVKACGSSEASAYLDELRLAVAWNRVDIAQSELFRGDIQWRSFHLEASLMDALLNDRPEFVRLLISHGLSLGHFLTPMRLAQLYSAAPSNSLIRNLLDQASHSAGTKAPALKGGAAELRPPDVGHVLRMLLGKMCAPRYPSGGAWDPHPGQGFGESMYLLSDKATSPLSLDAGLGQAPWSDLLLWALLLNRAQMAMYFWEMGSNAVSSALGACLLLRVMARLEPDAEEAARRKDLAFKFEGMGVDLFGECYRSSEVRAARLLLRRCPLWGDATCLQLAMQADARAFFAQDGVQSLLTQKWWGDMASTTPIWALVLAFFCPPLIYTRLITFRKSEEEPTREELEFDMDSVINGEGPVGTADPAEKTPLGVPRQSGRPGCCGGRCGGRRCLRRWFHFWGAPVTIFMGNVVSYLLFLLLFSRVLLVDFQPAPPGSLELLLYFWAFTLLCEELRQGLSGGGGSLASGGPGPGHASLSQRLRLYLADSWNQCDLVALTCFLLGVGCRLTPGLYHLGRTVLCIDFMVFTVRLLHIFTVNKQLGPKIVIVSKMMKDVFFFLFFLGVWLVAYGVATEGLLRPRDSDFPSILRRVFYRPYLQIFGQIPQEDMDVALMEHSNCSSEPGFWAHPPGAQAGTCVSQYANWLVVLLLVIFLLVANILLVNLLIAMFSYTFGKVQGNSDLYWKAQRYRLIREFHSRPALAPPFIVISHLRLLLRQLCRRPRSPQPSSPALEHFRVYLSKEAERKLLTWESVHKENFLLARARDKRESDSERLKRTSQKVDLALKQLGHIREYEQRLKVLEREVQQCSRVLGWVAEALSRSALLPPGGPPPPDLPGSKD
Sequence of UniProt P04350 (P04350 whole entry, looked up): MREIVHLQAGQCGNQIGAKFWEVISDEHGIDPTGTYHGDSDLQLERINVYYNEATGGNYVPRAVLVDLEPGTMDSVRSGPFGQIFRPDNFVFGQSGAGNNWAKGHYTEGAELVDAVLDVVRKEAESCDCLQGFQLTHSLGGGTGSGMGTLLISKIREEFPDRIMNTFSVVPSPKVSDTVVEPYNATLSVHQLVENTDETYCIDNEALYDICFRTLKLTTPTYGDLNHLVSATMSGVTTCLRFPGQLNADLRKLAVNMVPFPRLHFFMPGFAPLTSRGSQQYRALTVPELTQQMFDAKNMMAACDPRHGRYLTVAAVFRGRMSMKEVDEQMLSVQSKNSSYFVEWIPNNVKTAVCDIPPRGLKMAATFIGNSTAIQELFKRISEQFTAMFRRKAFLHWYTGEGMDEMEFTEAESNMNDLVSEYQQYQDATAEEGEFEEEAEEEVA
Sequence of UniProt P09493 (P09493 whole entry, looked up): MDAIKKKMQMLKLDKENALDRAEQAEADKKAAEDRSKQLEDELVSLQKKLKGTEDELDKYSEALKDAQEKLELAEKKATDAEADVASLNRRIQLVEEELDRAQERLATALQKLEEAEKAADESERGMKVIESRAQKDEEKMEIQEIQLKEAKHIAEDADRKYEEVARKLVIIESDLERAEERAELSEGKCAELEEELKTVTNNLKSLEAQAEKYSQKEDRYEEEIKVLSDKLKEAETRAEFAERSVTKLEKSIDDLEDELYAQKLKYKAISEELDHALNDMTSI
Sequence of UniProt Q9BZL1 (Q9BZL1 whole entry, looked up): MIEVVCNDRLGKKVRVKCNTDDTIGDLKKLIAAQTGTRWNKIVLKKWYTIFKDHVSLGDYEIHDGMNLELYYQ
Sequence of UniProt Q14CS0 (Q14CS0 whole entry, looked up): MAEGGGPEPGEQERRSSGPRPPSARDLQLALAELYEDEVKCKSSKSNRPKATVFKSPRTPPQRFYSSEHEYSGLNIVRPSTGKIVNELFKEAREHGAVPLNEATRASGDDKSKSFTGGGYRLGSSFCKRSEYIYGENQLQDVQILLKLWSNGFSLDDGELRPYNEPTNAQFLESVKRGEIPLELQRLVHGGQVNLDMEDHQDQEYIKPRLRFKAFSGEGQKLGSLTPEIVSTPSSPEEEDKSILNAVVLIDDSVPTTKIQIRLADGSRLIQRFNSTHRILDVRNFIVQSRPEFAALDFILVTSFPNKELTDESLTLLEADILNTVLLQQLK
Sequence of UniProt Q9H3M7 (Q9H3M7 whole entry, looked up): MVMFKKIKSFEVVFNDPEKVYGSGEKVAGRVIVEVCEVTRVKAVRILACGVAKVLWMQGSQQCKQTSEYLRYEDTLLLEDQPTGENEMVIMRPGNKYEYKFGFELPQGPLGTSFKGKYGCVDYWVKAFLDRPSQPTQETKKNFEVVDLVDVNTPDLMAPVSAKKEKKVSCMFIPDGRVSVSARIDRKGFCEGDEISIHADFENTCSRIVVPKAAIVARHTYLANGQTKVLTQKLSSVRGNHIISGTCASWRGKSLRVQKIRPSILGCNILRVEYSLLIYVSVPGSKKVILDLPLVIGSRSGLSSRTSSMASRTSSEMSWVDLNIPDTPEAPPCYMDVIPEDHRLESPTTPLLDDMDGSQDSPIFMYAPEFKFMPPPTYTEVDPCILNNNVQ
Sequence of UniProt Q53S58 (Q53S58 whole entry, looked up): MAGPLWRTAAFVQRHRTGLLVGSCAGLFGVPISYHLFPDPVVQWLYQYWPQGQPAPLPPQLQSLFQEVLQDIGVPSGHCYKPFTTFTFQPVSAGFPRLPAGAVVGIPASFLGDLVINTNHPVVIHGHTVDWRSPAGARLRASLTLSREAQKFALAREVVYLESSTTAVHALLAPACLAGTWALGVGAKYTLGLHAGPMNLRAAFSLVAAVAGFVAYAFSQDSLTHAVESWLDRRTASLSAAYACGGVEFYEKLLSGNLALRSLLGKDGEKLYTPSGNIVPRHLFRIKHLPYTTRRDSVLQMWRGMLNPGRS
Sequence of UniProt O60637 (O60637 whole entry, looked up): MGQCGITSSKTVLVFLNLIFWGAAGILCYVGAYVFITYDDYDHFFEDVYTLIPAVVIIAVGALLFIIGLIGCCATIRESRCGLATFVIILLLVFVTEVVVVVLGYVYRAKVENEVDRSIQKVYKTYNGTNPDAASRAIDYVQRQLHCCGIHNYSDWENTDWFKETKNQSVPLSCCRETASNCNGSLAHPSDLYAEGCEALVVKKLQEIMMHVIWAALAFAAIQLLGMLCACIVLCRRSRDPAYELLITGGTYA
Sequence of UniProt Q04726 (Q04726 whole entry, looked up): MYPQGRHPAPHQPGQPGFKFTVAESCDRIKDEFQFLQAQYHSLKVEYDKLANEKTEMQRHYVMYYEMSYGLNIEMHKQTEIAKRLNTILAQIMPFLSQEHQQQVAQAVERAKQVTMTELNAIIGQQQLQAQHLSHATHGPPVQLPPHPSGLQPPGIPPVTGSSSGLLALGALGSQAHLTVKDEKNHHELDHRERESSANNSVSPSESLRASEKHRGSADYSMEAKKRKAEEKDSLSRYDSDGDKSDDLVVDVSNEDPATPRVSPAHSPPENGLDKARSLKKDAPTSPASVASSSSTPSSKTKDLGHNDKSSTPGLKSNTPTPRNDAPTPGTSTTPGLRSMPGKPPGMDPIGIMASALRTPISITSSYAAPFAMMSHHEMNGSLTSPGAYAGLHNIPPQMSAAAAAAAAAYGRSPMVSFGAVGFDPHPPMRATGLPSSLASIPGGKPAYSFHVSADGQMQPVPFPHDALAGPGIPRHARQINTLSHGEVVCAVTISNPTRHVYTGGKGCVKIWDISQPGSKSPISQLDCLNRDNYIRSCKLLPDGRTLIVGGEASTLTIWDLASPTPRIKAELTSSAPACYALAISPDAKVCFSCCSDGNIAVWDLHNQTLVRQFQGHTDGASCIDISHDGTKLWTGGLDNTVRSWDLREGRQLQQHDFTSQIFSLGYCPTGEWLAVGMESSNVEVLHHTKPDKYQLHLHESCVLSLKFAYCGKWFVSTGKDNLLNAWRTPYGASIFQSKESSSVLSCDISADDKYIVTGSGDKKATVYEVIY
Sequence of UniProt A6NHL2 (A6NHL2 whole entry, looked up): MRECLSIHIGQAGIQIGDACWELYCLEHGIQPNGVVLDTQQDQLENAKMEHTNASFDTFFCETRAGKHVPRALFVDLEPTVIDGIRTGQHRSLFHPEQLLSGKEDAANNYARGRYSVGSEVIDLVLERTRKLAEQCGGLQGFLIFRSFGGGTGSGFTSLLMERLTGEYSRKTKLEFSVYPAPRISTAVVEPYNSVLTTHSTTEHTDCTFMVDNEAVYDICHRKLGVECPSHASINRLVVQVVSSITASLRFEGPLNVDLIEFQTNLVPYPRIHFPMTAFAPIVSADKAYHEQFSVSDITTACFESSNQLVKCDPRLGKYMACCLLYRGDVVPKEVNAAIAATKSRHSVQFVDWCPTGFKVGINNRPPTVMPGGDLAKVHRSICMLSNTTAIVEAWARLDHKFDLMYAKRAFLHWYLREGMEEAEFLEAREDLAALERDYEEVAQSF
Sequence of UniProt P62328 (P62328 whole entry, looked up): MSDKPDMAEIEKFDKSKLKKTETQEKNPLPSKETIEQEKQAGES

Compound in one assay: C[C@@H](Oc1cc(-c2cnn(C3CCNCC3)c2)cnc1N)c1c(Cl)ccc(F)c1Cl [crizotinib]
Description: log2 fold change, soluble protein after heating vs DMSO (PISA); higher = thermal stabilisation; K562 lysate, 10 uM; active = over 0.2 and 3.5 SD of the protein, either way, in both replicates (recomputed). The method in brief: (§1)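 A 30 min treatment with 10 μM compound was applied to crude K562 extract at 1 mg/mL protein in PBS pH 7.4 with 1 mM MgCl2. Heating for 3 min spanned 48°C-58°C, after which aliquots were pooled, adjusted to 0.5% NP-40 at 4°C and spun at 21,000xg for 90 min. TMTpro 16plex LC-MS/MS of the supernatant, with channel sums equalised, gave values recorded as log-two fold change in thermal stability against solvent controls, from duplicates.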
Take UBL5 (UniProt Q9BZL1): the log2 fold change was 0.072.

On to TUBB4A (UniProt M0QYM7), for which the log2 fold change was -0.176.

With TMEM177 (UniProt Q53S58), the log2 fold change was 0.053.

With TLE3 isoform 5 (UniProt Q04726), the log2 fold change was 0.001.

Compound in the next assay: C[C@H](C1=CC=C(C=C1)C(=O)NC2=C3C=CNC3=NC=C2)N
The assay is described as above. In a few lines: as §1
With TMEM132A isoform 2 (UniProt Q24JP5), the log2 fold change is -0.084.

Regarding UBIAD1 (UniProt Q9Y5Z9), the log2 fold change was 0.036.

On to TMEM161B (UniProt Q8NDZ6), for which the log2 fold change is 0.009.

Turning to TK1 (UniProt K7ERV3), the log2 fold change is -0.07.

U2AF1L5 (UniProt P0DN76): the log2 fold change is -0.904 (active).

With TUBB4A (UniProt P04350), the log2 fold change was -0.081.

Turning to TM2D3 (UniProt Q9BRN9), the log2 fold change was -0.836 (active).

Turning to TUBGCP5 (UniProt Q96RT8), the log2 fold change is -0.044.

As for UBXN10 (UniProt Q96LJ8), the log2 fold change is -0.001.

In the case of UBXN2B (UniProt Q14CS0), the log2 fold change was -0.01.

In the case of UCHL5 (UniProt Q5LJA9), the log2 fold change was -0.07.

On to TNFAIP3 (UniProt P21580), for which the log2 fold change is 0.032.

For TUBB6 (UniProt K7ES63), the log2 fold change was -0.178.

Turning to TRPM4 (UniProt Q8TD43), the log2 fold change is -0.654 (active).

For TFAP4 (UniProt Q01664), the log2 fold change is 0.477 (active).

As to TMEM164 (UniProt Q5U3C3), the log2 fold change is -0.789 (active).

Take TTLL12 (UniProt V9GY16): the log2 fold change was -0.169.

Consider TPM3 isoform 3 (UniProt P06753), for which the log2 fold change is -0.411 (active).

In the case of TXNIP (UniProt Q9H3M7), the log2 fold change is 0.143.

For TMSB4X (UniProt P62328), the log2 fold change is -0.132.

As for TNKS (UniProt O95271), the log2 fold change is -0.302 (active).

For TJP1 (UniProt G3V1L9), the log2 fold change was 0.027.

As for TPD52L2 isoform 3 (UniProt O43399), the log2 fold change was -0.155.

TSPAN3 (UniProt O60637): the log2 fold change was 0.513 (active).

Regarding TMEM167B (UniProt Q9NRX6), the log2 fold change was -0.339 (active).

With TFPI (UniProt P10646), the log2 fold change is 0.625 (active).

Consider TPM1 isoform 4 (UniProt P09493), for which the log2 fold change was 0.061.

On to TBC1D20 isoform 3 (UniProt Q96BZ9), for which the log2 fold change is -0.087.

Take UBL5 (UniProt Q9BZL1): the log2 fold change is -0.194.

As for TUBAL3 (UniProt A6NHL2), the log2 fold change was -0.434.

Take TUBB4A (UniProt M0QYM7): the log2 fold change was -1.05 (active).

TMEM177 (UniProt Q53S58): the log2 fold change is -0.005.

Consider TLE3 isoform 5 (UniProt Q04726), for which the log2 fold change is -0.409.

Compound in another assay: C[C@H](Nc1ncnc2nc[nH]c12)c1cc2cccc(Cl)c2c(=O)n1-c1ccccc1 [duvelisib]
The assay is described as above. The method in brief: as §1
For the target UBIAD1 (UniProt Q9Y5Z9), the log2 fold change was -0.054.

On to TK1 (UniProt K7ERV3), for which the log2 fold change is -0.021.

Regarding U2AF1L5 (UniProt P0DN76), the log2 fold change is 0.021.

For TUBB4A (UniProt P04350), the log2 fold change is 0.059.

In the case of TUBGCP5 (UniProt Q96RT8), the log2 fold change was 0.103.

On to UBXN10 (UniProt Q96LJ8), for which the log2 fold change is 0.035.

For UBXN2B (UniProt Q14CS0), the log2 fold change is 0.07.

As for UCHL5 (UniProt Q5LJA9), the log2 fold change is 0.082.

Turning to TNFAIP3 (UniProt P21580), the log2 fold change was 0.038.

For TRPM4 (UniProt Q8TD43), the log2 fold change is 0.042.

As to TMEM164 (UniProt Q5U3C3), the log2 fold change is 0.131.

As to TPM3 isoform 3 (UniProt P06753), the log2 fold change is 0.011.

For TXNIP (UniProt Q9H3M7), the log2 fold change is 0.

In the case of TNKS (UniProt O95271), the log2 fold change is -0.027.

Regarding TJP1 (UniProt G3V1L9), the log2 fold change is -0.042.

Regarding TSPAN3 (UniProt O60637), the log2 fold change is -0.058.

On to TPM1 isoform 4 (UniProt P09493), for which the log2 fold change is -0.029.

As to TBC1D20 isoform 3 (UniProt Q96BZ9), the log2 fold change is 0.021.

Turning to UBL5 (UniProt Q9BZL1), the log2 fold change was -0.042.

In the case of TUBAL3 (UniProt A6NHL2), the log2 fold change is -0.001.

With TLE3 isoform 5 (UniProt Q04726), the log2 fold change was 0.031.

Compound in the next assay: Cc1cc(Nc2cc(CN3CCOCC3)c3nc(C)c(Cc4ccc(Cl)cc4F)n3n2)n[nH]1 [gandotinib]
The description is as above. In a few lines:
as §1
Regarding TMEM132A isoform 2 (UniProt Q24JP5), the log2 fold change was 0.077.

On to UBIAD1 (UniProt Q9Y5Z9), for which the log2 fold change was 0.

As for TMEM161B (UniProt Q8NDZ6), the log2 fold change was -0.289 (active).

On to TK1 (UniProt K7ERV3), for which the log2 fold change was 0.04.

For U2AF1L5 (UniProt P0DN76), the log2 fold change was 0.114.

For TUBB4A (UniProt P04350), the log2 fold change is 0.051.

As for TM2D3 (UniProt Q9BRN9), the log2 fold change was 0.329.

For the target TUBGCP5 (UniProt Q96RT8), the log2 fold change is -0.009.

On to UBXN10 (UniProt Q96LJ8), for which the log2 fold change is 0.06.

Regarding UBXN2B (UniProt Q14CS0), the log2 fold change was 0.213.

In the case of UCHL5 (UniProt Q5LJA9), the log2 fold change is -0.074.

With TNFAIP3 (UniProt P21580), the log2 fold change is -0.075.

For the target TUBB6 (UniProt K7ES63), the log2 fold change is 0.042.

Turning to TRPM4 (UniProt Q8TD43), the log2 fold change was 0.088.

In the case of TFAP4 (UniProt Q01664), the log2 fold change is 0.033.

As for TMEM164 (UniProt Q5U3C3), the log2 fold change was 0.27.

In the case of TTLL12 (UniProt V9GY16), the log2 fold change is 0.188.

Consider TPM3 isoform 3 (UniProt P06753), for which the log2 fold change was 0.176.

TXNIP (UniProt Q9H3M7): the log2 fold change is -0.089.

Regarding TMSB4X (UniProt P62328), the log2 fold change was 0.65.

In the case of TNKS (UniProt O95271), the log2 fold change is 0.038.

Turning to TJP1 (UniProt G3V1L9), the log2 fold change was 0.071.

Regarding TPD52L2 isoform 3 (UniProt O43399), the log2 fold change was 0.377.

In the case of TSPAN3 (UniProt O60637), the log2 fold change is -0.163.

Consider TMEM167B (UniProt Q9NRX6), for which the log2 fold change was 0.133.

Consider TFPI (UniProt P10646), for which the log2 fold change was -0.202.

For TPM1 isoform 4 (UniProt P09493), the log2 fold change is -0.142.

As to TBC1D20 isoform 3 (UniProt Q96BZ9), the log2 fold change is -0.105.

As for UBL5 (UniProt Q9BZL1), the log2 fold change was 0.042.

TUBAL3 (UniProt A6NHL2): the log2 fold change is 0.312.

Take TUBB4A (UniProt M0QYM7): the log2 fold change was 0.39.

For the target TMEM177 (UniProt Q53S58), the log2 fold change was -0.125.

In the case of TLE3 isoform 5 (UniProt Q04726), the log2 fold change was -0.062.

The values above are taken from the supplement of paper PMC10849652.
